Experimental data reported in PubChem BioAssay (NCATS).
Results filed as inconclusive are left out. Calls of active or inactive are those of the source. Calls follow the shape of the dose curve; as a rule, active = well fitted cell-killing curve with a large enough effect; inconclusive = small, poorly fitted or top-dose-only effect, or effect the other way; inactive = flat fitted curve, though single readings scatter. Where a SMILES comes first, the peptide text is derived from it. [ ]: non-standard residue; d: D form. ξ: configuration not given here. ξTyr(βOH) = NC(C(=O)O)C(O)c1ccc(O)cc1

Key:
Assay in all cases: Primary qHTS to identify gynecologic anti-cancer compounds using libraries of approved drugs and bioactive compounds (AID 1345084); also: nearly all actives have a fitted effect of over 55% in size
Conditions in all cases: Gynecologic cancer cell panel viability, ATPlite luminescence, 48 h; series mostly up to 57.5 µM
PA-1 = test system: PA-1
Method in brief: (§1)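 Cells, 1,000 per well, were allowed to settle for 16 h at 37 C before compound addition. Five concentrations were tested for 48 h, and viability was read by ATPlite luminescence after 15 min at room temperature.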

Tov-21-G = test system: Tov-21-G
Method in brief: as §1

Tov112D = test system: Tov112D
Method in brief: as §1
% is scaled to controls: 0 for no effect and ±100 for the full control effect.

C[C@@H]1CCC2C(C)(C)[C@H](O)[C@H](O)C[C@]2(C)[C@@]12Cc1c(O)cc3c(c1O2)CN(CCCC(=O)O)C3=O (stereo partly drawn)
inactive: Potency (PA-1) | Potency (Tov-21-G) | Potency (Tov112D)

C=C1CC23CC1CCC2C12OC(=O)C(C)(C(O)C(O)C1O)C2C3C(=O)O (stereo not drawn)
inactive: Potency (PA-1) | Potency (Tov-21-G) | Potency (Tov112D)

C=C(CCO)C(=O)OCC1OCC(OC(=O)C(=C)CCO[C@@H]2O[C@H](COC(=O)C(=C)CCO[C@@H]3O[C@H](CO)[C@@H](O)[C@H](O)[C@H]3O)[C@@H](O)[C@H](O)[C@H]2O)C(O)C1O (stereo partly drawn)
inactive: Potency (PA-1) | Potency (Tov-21-G) | Potency (Tov112D)

COc1cc2nc(=NC(=O)c3cccnc3)n3c(c2cc1OC)NCC3
inactive: Potency (PA-1) | Potency (Tov-21-G) | Potency (Tov112D)

C=CC(C)(O)CCC1C(C)(O)CCC2C(C)(C)CCCC21C (stereo not drawn)
inactive: Potency (PA-1) | Potency (Tov-21-G) | Potency (Tov112D)

O=C(/C=C/c1ccccc1)OC[C@H]1O[C@@H](OC(=O)c2cc(O)c(O)c(O)c2)[C@H](O)[C@@H](O)[C@@H]1O
inactive: Potency (PA-1) | Potency (Tov-21-G) | Potency (Tov112D)

COCC1OC(n2cnc3c(=O)[nH]cnc32)C(O)C1O (stereo not drawn)
inactive: Potency (PA-1) | Potency (Tov-21-G) | Potency (Tov112D)

CC1=C[C@@H]2[C@H]3[C@@H]4O[C@@](C)(CC[C@H]4O)[C@H]3CC(=O)[C@]23C(=O)N[C@@H](CC(C)C)[C@@H]3[C@@H]1C
inactive: Potency (PA-1) | Potency (Tov-21-G) | Potency (Tov112D)

CC(C)C1NC(=O)CNC(=O)C2CCCN2C(=O)C(Cc2c[nH]c3ccccc23)NC(=O)CNC(=O)C(C(O)c2ccc(O)cc2)NC(=O)CNC1=O (stereo not drawn) (cyclo(G[ξTyr(βOH)]GWPGV); configuration not given here)
inactive: Potency (PA-1) | Potency (Tov-21-G) | Potency (Tov112D)

Nc1c(-c2ccccc2)nc(Cl)c2c(O)n[nH]c(=O)c12
inactive: Potency (PA-1) | Potency (Tov-21-G) | Potency (Tov112D)

C[C@H]1[C@@H](O)[C@H](O)C2[C@]3(C)C([C@@H](O)[C@H]4OC(=O)[C@@H]1[C@@]24C)[C@](C)(O)C=C[C@H]3O[C@@H]1O[C@H](CO)[C@@H](O)[C@H](O)[C@H]1O (stereo partly drawn)
inactive: Potency (PA-1) | Potency (Tov-21-G) | Potency (Tov112D)

C=CC(C)(O)C1CC2C3(C)CCCC(C)(C)C3C(O)C(O)C2(C)O1 (stereo not drawn)
inactive: Potency (PA-1) | Potency (Tov-21-G) | Potency (Tov112D)

O=[N+]([O-])c1cc(Cl)ccc1S(=O)(=O)N1CCN(Cc2ccccc2)CC1
inactive: Potency (PA-1) | Potency (Tov-21-G) | Potency (Tov112D)

CC1=C2C[C@@]3(C)C(CCC[C@@H]3C)C(O)C2(O)OC1=O (stereo partly drawn)
inactive: Potency (PA-1) | Potency (Tov-21-G) | Potency (Tov112D)

CC[C@@H]1[C@H]2CCCCN3C(=O)C[C@H]([C@@H]4[C@H]1OC(=O)[C@H]4C)[C@@H]23
inactive: Potency (PA-1) | Potency (Tov-21-G) | Potency (Tov112D)

Cc1cc(Cn2cnc3c2CC(C(=O)O)N(C(=O)C(c2ccccc2)c2ccccc2)C3)ccc1N(C)C (stereo not drawn)
inactive: Potency (PA-1) | Potency (Tov-21-G) | Potency (Tov112D)

C=C1CCC2[C@@](C)(C(=O)O)CCC[C@@]2(C)[C@@H]1CCc1ccoc1 (stereo partly drawn)
inactive: Potency (PA-1) | Potency (Tov-21-G) | Potency (Tov112D)

CC(=O)OC1CC(=O)C2(C)C3CC4=C(OC(C)CC4=O)OC3(C)CCC2C1(C)C (stereo not drawn)
inactive: Potency (PA-1) | Potency (Tov-21-G) | Potency (Tov112D)

CC(C)[C@](O)(c1ccc2cc(OC(F)F)c(OC(F)F)cc2c1)c1cn[nH]n1
inactive: Potency (PA-1) | Potency (Tov-21-G) | Potency (Tov112D)

O=C(O)Cn1nnc(-c2ccc(CN(CCCCOc3ccc(CN4CCCC4)cc3)CCc3ccccc3)cc2)n1
inactive: Potency (PA-1) | Potency (Tov-21-G) | Potency (Tov112D)

O=c1[nH]ccc2nc(-c3ccc(CN4CCC(c5nc(-c6ccccn6)n[nH]5)CC4)cc3)c(-c3ccccc3)cc12
inactive: Potency (PA-1) | Potency (Tov-21-G) | Potency (Tov112D)

COc1c(O[C@@H]2O[C@H](CO)[C@@H](O)[C@H](O)[C@H]2O)c(CCC(=O)O)cc2ccoc12
inactive: Potency (PA-1) | Potency (Tov-21-G) | Potency (Tov112D)

Cn1nccc1-c1ccccc1Oc1ccc(S(=O)(=O)Nc2nccs2)cc1C#N
inactive: Potency (PA-1) | Potency (Tov-21-G) | Potency (Tov112D)

CC1(C)CCCC2(C)c3c4c(c(=O)oc(=O)c3=CCC12)=CCC1C(C)(C)CCCC41C (stereo not drawn)
inactive: Potency (PA-1) | Potency (Tov-21-G) | Potency (Tov112D)

CC(=O)OC12CC(C)C(O)C1/C=C(/COC1OC(CO)C(O)C(O)C1O)CCC1C(/C=C(\C)C2=O)C1(C)C (stereo not drawn)
inactive: Potency (PA-1) | Potency (Tov-21-G) | Potency (Tov112D)

C/C=C(/C)C(=O)OC1C(OC(C)=O)C23C(O)OC4(CCC5C6(C)CCC(OC7OC(C(=O)O)C(O)C(OC8OC(CO)C(O)C(O)C8OC8OC(C)C(O)C(O)C8OC8OCC(O)C(O)C8O)C7OC7OC(CO)C(O)C(O)C7O)C(C)(C)C6CCC5(C)C4(C)CC2OC(C)=O)C3CC1(C)C (stereo not drawn)
inactive: activity change, negative = cytotoxicity (PA-1) -0.0173% [at 6.55 µM] | activity change, negative = cytotoxicity (Tov-21-G) -4.78% [at 6.55 µM] | activity change, negative = cytotoxicity (Tov112D) 1.18% [at 6.55 µM]
